Consider 26 molecules from PubChem BioAssay (NCATS).

Each structure is given as a SMILES string. Records with an inconclusive call do not appear. Entries that show only a call come without a potency. Active and inactive are the calls of the source. Calls come from the whole dose curve; as a rule, active = well fitted inhibition curve with a large enough effect; inconclusive = small, poorly fitted or top-dose-only effect; inactive = flat fitted curve, though single readings scatter.

In the assay the target is Glutathione peroxidase 1 (Homo sapiens) (UniProt P07203). Description: Primary qHTS Assay for Inhibitors of Recombinant Selenoprotein Glutathione Peroxidase 1 (GPX1) (AID 1845191). Note: nearly all actives have a fitted effect of over 65% in size. As to conditions: recombinant GPX1, GR-coupled NADPH fluorescence, 15 min; series mostly up to 27.7 µM. In outline: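 GR-coupled readout: NADPH consumption tracked by fluorescence, ex 340/em 450 nm, at t=0 and after 15 min at RT. Final mix 10 nM GPX1, 1 mM GSH, 0.5 mM CHP, 0.5 mM NADPH, 100 nM GR, 0.01% BSA, following 30 min enzyme–compound preincubation.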
Chain of Glutathione peroxidase 1 (Homo sapiens) (P07203 whole entry, looked up): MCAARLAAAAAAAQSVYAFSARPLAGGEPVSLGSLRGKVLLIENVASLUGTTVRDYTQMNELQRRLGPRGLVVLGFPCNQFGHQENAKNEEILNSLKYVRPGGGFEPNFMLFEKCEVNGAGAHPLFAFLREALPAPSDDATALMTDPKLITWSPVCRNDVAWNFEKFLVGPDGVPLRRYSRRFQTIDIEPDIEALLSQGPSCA
A general note: Quantitative high-throughput screening tests each substance at several concentrations.
Take `COc1cc(-c2ccc(O)cc2)c(OC)c(O)c1C1=CC(=O)OC1CC(=O)O` (stereo unspecified): the Potency entry was “inactive”.

Take `CC/C=C/C=C/C1(C)OC(CC(CO)OC)=CC1=O` (stereo unspecified): the Potency result was “inactive”.

Consider `CC(=O)O[C@@H]1[C@H](O[C@@H]2O[C@H](CO)[C@@H](O)[C@H](O)[C@H]2O)[C@@H](O[C@@H]2O[C@@H](C)[C@H](O)[C@@H](O[C@@H]3O[C@H](CO)[C@@H](O)[C@H](O)[C@H]3O)[C@H]2O)[C@H](OC(=O)[C@]23CCC(C)(C)C[C@H]2C2=CCC4[C@@]5(C)C[C@H](O)[C@H](O[C@@H]6O[C@H](C(=O)O)[C@@H](O)[C@H](O)[C@H]6O)[C@@](C)(C(=O)O)C5CC[C@@]4(C)[C@]2(C)CC3)O[C@@H]1C` (stereo partly specified), for which the Potency entry is “inactive”.

Consider `COc1cc(C2OCC3(O)C(c4ccc(O[C@@H]5O[C@H](CO)[C@@H](O)[C@H](O)[C@H]5O)c(OC)c4)OCC23O)ccc1O` (stereo partly specified), for which the Potency entry was “inactive”.

For `CC12CC(c3ccoc3)OC(=O)C1CCC1(C)C2CCC(O)C1(C)O` (stereo unspecified), the Potency result is “inactive”.

On to `COc1cccc2c1c(O)c(C(=O)N(C)c1ccc(C(F)(F)F)cc1)c(=O)n2C`, for which the Potency entry is “inactive”.

Consider `CC1(C)CC[C@]2(C(=O)OC3OC(CO)C(O)C(O)C3O)CC[C@]3(C)C(=CCC4[C@@]5(C)C[C@@H](O)[C@H](OC6OC(C(=O)O)C(O)C(O)C6O)C(C)(C)C5CC[C@]43C)[C@@H]2C1` (stereo partly specified), for which the Potency result was “inactive”.

As for `CC(C)=CCC(O)[C@](C)(O)C1[C@H](O)C[C@@]2(C)C3CC=C4C(C[C@H](O)[C@@H](O[C@@H]5O[C@H](CO)[C@@H](O)[C@H](O)[C@H]5O)C4(C)C)[C@]3(C)C(=O)C[C@]12C` (stereo partly specified), the Potency entry is “inactive”.

On to `CC1CC2OCC3(O)CCC(O)C(C14CC(c1ccoc1)OC4=O)C23CO` (stereo unspecified), for which the Potency result was “inactive”.

Turning to `CC(=O)OC(C)C(C)(O)C(=O)O[C@@H]1CC[C@]2(C)CC(=O)C(=C(C)C)C[C@H]2[C@]1(C)OC(C)=O` (stereo partly specified), the Potency entry was “inactive”.

`C=C[C@@]1(C)CCC2=C([C@H]1OC(C)=O)[C@H](OC(C)=O)CC1[C@](C)(C(=O)OC)CC[C@H](OC(C)=O)[C@]21C` (stereo partly specified): the Potency entry is “inactive”.

For `Cc1ccc(-c2c(-c3nn(C)c4ncnc(N5CC[C@H](N6CCCCC6)C5)c34)cnn2C)cc1`, the Potency result is “inactive”.

In the case of `CC1(C)CC[C@]2(C(=O)O)CC[C@]3(C)C(=CCC4[C@@]5(C)C[C@@H](O)[C@H](O)[C@@](C)(CO)C5[C@H](O)C[C@]43C)[C@@H]2C1` (stereo partly specified), the Potency entry was “inactive”.

On to `CC(C)=CCC[C@](C)(O[C@@H]1O[C@H](CO[C@@H]2O[C@@H](CO)[C@H](O)[C@H]2O[C@@H]2OC[C@@H](O)[C@H](O)[C@H]2O)[C@@H](O)[C@H](O)[C@H]1O)[C@H]1CC[C@]2(C)[C@@H]1[C@H](O)CC1[C@@]3(C)CC[C@H](O[C@@H]4O[C@H](CO)[C@@H](O)[C@H](O)[C@H]4O[C@@H]4O[C@H](CO)[C@@H](O)[C@H](O)[C@H]4O)C(C)(C)C3CC[C@]12C` (stereo partly specified), for which the Potency entry is “inactive”.

Turning to `C=C1C2CCC3CC2(CC(O)C2(O)C1CC(OC1OC(CO)C(O)C(O)C1O)C2(C)C)CC3(C)O` (stereo unspecified), the Potency entry is “inactive”.

For the molecule `C=C1CC[C@H]2[C@@](C)(CCC(O)[C@@]2(C)CO)[C@@H]1/C=C/C(=C\C(=O)O)C(=O)O` (stereo partly specified), the Potency result was “inactive”.

As for `Nc1ncnc2c1ncn2[C@H]1O[C@@H](C(=O)N2CCN(CC(=O)Nc3cccc4c3CNC4=O)CC2)[C@H](O)[C@@H]1O`, the Potency result was “inactive”.

For the molecule `Cc1cc(O[C@@H]2O[C@H](COC(=O)CC(=O)O)[C@@H](O)[C@H](O)[C@H]2O)c(C(C)C)cc1O`, the Potency result was “inactive”.

With `CC1C2=CC(=O)OC2(O)CC2C1C(OC(=O)c1ccccc1)C(OC(=O)c1ccccc1)C1(O)C2(C)CCC(O)C1(C)C(=O)O` (stereo unspecified), the Potency result is “inactive”.

Turning to `CC(C)NC(=O)c1ccc(C#Cc2ccncc2)cn1`, the Potency entry was “inactive”.

For the molecule `O=C(O)CC1CCC(c2ccc(NC(=O)c3nnc(Nc4ccc(F)c(F)c4)o3)cc2)CC1` (stereo unspecified), the Potency entry is “inactive”.

For `CCC(C)/C=C(C)/C=C/C1=CC2=C(Cl)C(=O)C(C)(OC(C)=O)C(=O)C2=CN1C(CC(=O)O)C(=O)O` (stereo unspecified), the Potency result was “inactive”.

Consider `C[C@]12CC/C(=N\OCC(=O)O)C=C1CC[C@@H]1[C@@H]2[C@@H](O)C[C@@]2(C)[C@H]1CC[C@]2(O)C(=O)CO`, for which the Potency result is “inactive”.

As to `CNC(=O)c1ccc2c(c1)CCO[C@H]2CCN1CCN(c2ccc(C(N)=O)cc2)CC1`, the Potency entry is “inactive”.

With `COC(=O)C1=CO[C@@H](O[C@@H]2O[C@H](CO)[C@@H](O)[C@H](O)[C@H]2O)/C(=C\CO)[C@@H]1CC(=O)OCCc1ccc(O)cc1`, the Potency entry is “inactive”.

With `C/C=C/C=C/C(O)=C1/C(=O)[C@]2(C)C(=O)[C@@](C)(O)[C@H]1[C@H]([C@@]1(C)OC(=O)C(C)=C1O)[C@H]2C(=O)CC/C=C/C`, the Potency result was “inactive”.
